The campaign covered roughly 340,000 compounds. About 12,000 (3.5%) were called active. Inconclusive results (about 18%) are left out. This excerpt belongs to a sample that is enriched for actives. Unmarked numbers belong to inactive results. The call rests on the fitted dose curve; in most records, active means well fitted inhibition curve with a large enough effect; inconclusive means small, poorly fitted or top-dose-only effect, or another doubt; inactive means no such curve, though single readings can be large or run the other way.
On the % scale 0 is the no-effect control and ±100 the full control effect; potency means the concentration at half of the fitted maximal effect.

The nature of this experiment: qHTS Assay for Inhibitors of Hepatitis C Virus (HCV). The following applies: Huh7.5.1 HCVcc-Cre infection, luciferase reporter, 44 h; series mostly up to 41.8 µM; activity change, negative = inhibition: at the top concentration. In outline: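 Seed cells (1,000/well) for 4 h; treat with compound and infect with HCVcc-Cre, moi about 0.5. Incubate 44 h, then detect luciferase activity.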
Take `CNc1nc(Nc2ccc(C)c(Cl)c2)nc(N)c1[N+](=O)[O-]`: the Potency was 11.2 µM (active).

As to `Cc1ccc(Nc2nc(N3CCOCC3)nc(N3CCOCC3)n2)cc1Cl`, the “activity change, negative = inhibition” value is 4.85%.

Turning to `Cc1ccc(Nc2nc(N)nc(CN3CCN(Cc4ccccc4)CC3)n2)cc1Cl`, the “activity change, negative = inhibition” value was -23.6%.

In the case of `Nc1ncnc2c1ncn2[C@@H]1O[C@H](CNS(=O)(=O)c2ccc(-c3ccno3)s2)[C@@H](O)[C@H]1O`, the “activity change, negative = inhibition” value is 2.29%.

With `CN(C(=O)COC(=O)c1cc(-c2ccco2)nc2ccccc12)C1CCS(=O)(=O)C1` (centres undefined), the “activity change, negative = inhibition” value is -5.06%.

Take `CCC1CCCCN1C(=S)NC(=O)c1ccco1` (centres undefined): the “activity change, negative = inhibition” value is 20.7%.

As for `COCCCNC(=O)CSc1nc2ccc(N3CCOCC3)cc2c(=O)n1CCc1ccccc1`, the “activity change, negative = inhibition” value was 16.8%.

In the case of `COCCNc1nnc(SCC(=O)NNC(=O)c2ccco2)s1`, the “activity change, negative = inhibition” value is -1.76%.

With `CCOC(=O)CSc1nc2c(sc(=S)n2CCc2ccccc2)c(=O)n1Cc1ccco1`, the Potency was 14.1 µM (active).

As to `COc1ccc2nc3n(c(=O)c2c1)-c1cc(C)ccc1C(=O)NC3Cc1ccc(O)cc1` (centres undefined), the “activity change, negative = inhibition” value is 15.7%.

For `CN(c1cccc(NC(=O)c2ccc(CN3CCc4ccccc4C3)cc2)c1)S(C)(=O)=O`, the Potency is 11.2 µM (active).

As for `C[C@H](CO)N1C[C@H](C)[C@@H](CN(C)S(=O)(=O)c2ccc(F)cc2)Oc2ccc(NC(=O)CCC(F)(F)F)cc2C1=O`, the “activity change, negative = inhibition” value was 13.6%.

As for `O=C(NCCCO)c1cc2c([nH]c3ccccc32)c(-c2ccc(F)cc2)n1`, the Potency is 14.1 µM (active).

On to `CC(C)[C@@H](C(=O)OCC(=O)c1ccc2c(c1)NC(=O)CO2)N1C(=O)c2ccccc2C1=O`, for which the “activity change, negative = inhibition” value was -2.05%.

Turning to `O=C(Nc1ccc2nc3n(c(=O)c2c1)CCCCC3)c1ccccc1Cl`, the “activity change, negative = inhibition” value is -29.4%.

In the case of `O=C(NCC1CCCO1)c1cc(-c2ccccc2)nc2ccccc12` (centres undefined), the “activity change, negative = inhibition” value was -9.2%.

For `CCNC(=S)N(CCc1c(C)[nH]c2ccc(C)cc12)Cc1ccco1`, the activity change, negative = inhibition was 1.39% [at 8.37 µM].

With `CC(C)(C)OC(=O)C[C@@H]1C/C=C\C[C@@H](CC(=O)N[C@H](CO)Cc2ccccc2)C(=O)NCCOC1=O`, the “activity change, negative = inhibition” value was -14.5%.

Consider `CCNS(=O)(=O)c1ccc(CCC(=O)N2CCN(c3ccc(OC)cc3)CC2)cc1`, for which the “activity change, negative = inhibition” value was -29.2%.

For the compound `COc1ccc(CNC(=O)CN2C(=O)c3ccccc3S2(=O)=O)cc1`, the “activity change, negative = inhibition” value is -10.1%.

As to `CC(=O)Nc1ccc(NC(=O)C(C)OC(=O)C2CC(=O)N(CCc3ccccc3)C2)cc1` (centres undefined), the “activity change, negative = inhibition” value is 17.8%.

As for `COc1ccc(S(=O)(=O)N2CCCCC2)cc1NC(=O)c1cc([N+](=O)[O-])ccc1N1CCOCC1`, the Potency is 7.94 µM (active).

In the case of `CC(=O)NC(C)c1nc2ccccc2n1Cc1ccccc1F` (centres undefined), the “activity change, negative = inhibition” value is 2.57%.

On to `CC1CCc2c(sc3nc4n(c(=O)c23)CCS4)C1` (centres undefined), for which the “activity change, negative = inhibition” value was -20.1%.

On to `Cc1nc(N=C(N)N)nc2c(C)cccc12`, for which the Potency is 14.1 µM (active).

Take `COc1ccc(CNc2ncnc3ccccc23)cc1`: the Potency was 3.16 µM (active).

As for `CC(C)(C)OC(=O)C[C@@H]1C/C=C\C[C@@H](CC(=O)N[C@@H](CO)Cc2ccccc2)C(=O)N2CCC[C@H]2COC1=O`, the “activity change, negative = inhibition” value is 14%.

In the case of `CC(C)c1ccc(NC(=S)NNc2ccc(Cl)c(C(=O)O)c2)cc1`, the “activity change, negative = inhibition” value was 8.76%.

As to `CCn1ccnc1CN(C)C(=O)c1cc(COc2ccc(-n3cncn3)cc2)on1`, the “activity change, negative = inhibition” value is -21%.

As for `Cc1ccccc1CSCCNC(=O)c1ccc(Cl)c(S(=O)(=O)N2CCOCC2)c1`, the Potency is 11.2 µM (active).

Take `O=C(COC(=O)c1ccc([N+](=O)[O-])o1)NC12CC3CC(CC(C3)C1)C2`: the “activity change, negative = inhibition” value is 7.78%.

`OCC(O)C1OCOC(C(O)CO)C1O` (centres undefined): the “activity change, negative = inhibition” value is 9.97%.

Regarding `N#C/C(=C1/CCCN1)c1ccccn1`, the “activity change, negative = inhibition” value is -11.2%.

Turning to `Cc1cc(OCC(=O)NC2CCN(C)CC2)ccc1[N+](=O)[O-]`, the “activity change, negative = inhibition” value is 0.975%.

Turning to `Brc1cnc2ccccc2c1N1CCCCC1`, the “activity change, negative = inhibition” value is -5.44%.

Turning to `COc1ccc(NS(=O)(=O)c2ccc(N3CCOCC3)c(NC(=O)/C=C/C(=O)O)c2)cc1`, the “activity change, negative = inhibition” value is -1.43%.

As for `CC(=O)N1c2ccc(S(=O)(=O)N3CCCC(C(=O)NCc4ccc(Cl)cc4)C3)cc2CC1C` (centres undefined), the Potency is 5.62 µM (active).

Consider `Cc1nn(C(C)C(=O)N2CCOCC2)c(=O)c2nn(-c3ccccc3)c(C)c12` (centres undefined), for which the “activity change, negative = inhibition” value is -2.95%.

On to `O=C(OCCOc1ccccc1Cl)c1cc(S(=O)(=O)N2CCCCC2)ccc1N1CCOCC1`, for which the Potency was 2.51 µM (active).

For `CN1C(c2ccc(F)cc2)=CS/C1=C(/C#N)c1nnc2n1-c1ccccc1SC2`, the “activity change, negative = inhibition” value is 6.19%.

For `CN(CC(=O)Nc1ccc(F)cc1)CC(=O)N1CCCCC1`, the “activity change, negative = inhibition” value was -1.19%.

Take `CCN(CC)S(=O)(=O)c1ccc2nc(CSc3nnnn3-c3ccc(O)cc3)[nH]c2c1`: the “activity change, negative = inhibition” value was -16.9%.

Take `CCOC(=O)c1ccc(-n2c(C)nc3c(cnn3-c3ccccc3C)c2=O)cc1`: the “activity change, negative = inhibition” value is -2.88%.

On to `O=C(Nc1nnc(-c2ccccc2)o1)c1cc(-c2cccs2)nc2ccccc12`, for which the “activity change, negative = inhibition” value was -12.9%.

Take `CC(=O)Nc1cccc(C(=O)Nc2nc(C)cs2)c1`: the “activity change, negative = inhibition” value is -2.74%.

On to `CCCN(C(=O)COC(=O)CNS(=O)(=O)c1ccc(NC(C)=O)cc1)C1CCS(=O)(=O)C1` (centres undefined), for which the “activity change, negative = inhibition” value was 18.2%.

For `c1ccc(-c2oc3ncnc(N4CCOCC4)c3c2-c2ccccc2)cc1`, the “activity change, negative = inhibition” value is -11%.

For the compound `CC(C)(C)N(CC#CCC(O)(c1ccccc1)C1CCCC1)CCO` (centres undefined), the “activity change, negative = inhibition” value was -21.1%.

For the compound `CC(CC(=O)Nc1cc(C(F)(F)F)ccc1Cl)c1ccccc1` (centres undefined), the “activity change, negative = inhibition” value is -7.71%.
